Screens (PubChem)
ClpP mod: qHTS Assay for Activators of ClpP; ATP-dependent Clp protease proteolytic subunit (Bacillus subtilis (strain 168)), P80244; purified B. subtilis ClpP, FRET peptide cleavage, 20 min; Potency, µM (titrated, usually from 57.5 µM); actives 1.9% (n = 340,000); active means well fitted falling curve with a large enough effect; inconclusive means small, poorly fitted or top-dose-only effect; inactive means no such curve, though single readings can be large or run the other way; further: the source files actives as falling curves though it sought activators and does not explain the sign; nearly all actives have a fitted effect of over 65% in size
Target sequence (P80244 whole entry, looked up): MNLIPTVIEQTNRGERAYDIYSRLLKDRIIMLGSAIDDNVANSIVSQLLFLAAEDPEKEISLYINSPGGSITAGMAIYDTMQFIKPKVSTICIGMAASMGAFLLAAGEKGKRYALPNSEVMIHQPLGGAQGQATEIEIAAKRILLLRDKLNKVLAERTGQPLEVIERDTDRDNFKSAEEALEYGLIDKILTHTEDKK
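Buffer: 100 mM Tris/HCl pH8, 100 mM KCl, 0.05% low protease BSA, 2.5% glycerol, 0.01% Tween-20. ClpP 10 microg/mL final; 20 min RT; delta FRET normalized to ADEP and DMSO controls.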
D3 ag: agonists of human D3 dopamine receptor. P35462. D3R DiscoveRx beta-arrestin cells, luminescence, 90 min. max activation, %. actives 0.58% (n = 410,000). AID 652048; in the data active means max activation above about 30%
Target sequence (P35462 whole entry, looked up): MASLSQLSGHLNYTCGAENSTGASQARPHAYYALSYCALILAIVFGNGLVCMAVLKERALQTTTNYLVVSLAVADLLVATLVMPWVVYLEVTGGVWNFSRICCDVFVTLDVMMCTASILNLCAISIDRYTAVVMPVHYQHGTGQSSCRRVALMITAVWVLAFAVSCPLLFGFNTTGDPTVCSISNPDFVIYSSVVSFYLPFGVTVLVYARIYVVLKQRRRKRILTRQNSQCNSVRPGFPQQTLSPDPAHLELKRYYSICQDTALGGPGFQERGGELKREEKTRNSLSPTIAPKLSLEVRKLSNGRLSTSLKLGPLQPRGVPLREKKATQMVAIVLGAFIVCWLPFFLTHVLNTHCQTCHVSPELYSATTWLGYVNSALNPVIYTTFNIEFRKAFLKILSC
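Agonist mode: compounds and dopamine controls were applied to plated cells for 90 min at 37 degrees C after an overnight attachment at 1500 cells/well. Luminescent read-out followed 30 - 60 minutes at room temperature with DiscoveRx detection reagent.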
IL1B secr inh: blocks inflammasome-driven IL-1 beta release | THP-1 LPS/ATP IL-1B secretion, AlphaLISA, 16 h; hits give low values | AID 743279 | actives 4.7% (n = 360,000) | activity change, % at 57.5 µM; in the data active means activity change below about -50%; inconclusive means mostly about -30% to -49%
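THP-1 cells pretreated 1 hr with compounds (up to 57.5 uM final), then stimulated with LPS (250 ng/mL final) plus ATP (1.25 mM final); secreted IL-1B measured by AlphaLISA after 16 hr, decreased signal indicating inhibition.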
TDP1 cell CPT: DT40-hTDP1 cell growth loss with CPT | AID 686979 | chicken DT40 Tdp1-/-;hTDP1 cells + 20 nM CPT, ATP luminescence, 48 h | Potency, µM (titrated, usually from 46.2 µM), usual class: inhibitors | actives 12% (n = 420,000); further: nearly all actives have a fitted effect of over 55% in size
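Chicken DT40 Tdp1-/- cells complemented with human TDP1, 400 cells/well, exposed to compounds plus 20 nM camptothecin for at least 48 h at 37 C; viability read as ATP content by CellTiter-Glo luminescence.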
DT40 TDP1 no CPT: qHTS for Inhibitors of human tyrosyl-DNA phosphodiesterase 1 (TDP1): qHTS in cells in absence of CPT. Potency, µM (top dose mostly 46.2 µM), actives largely listed as inhibitors. DT40 Tdp1-/- hTDP1 cells, no CPT, ATP luminescence, 48 h. actives 15% (n = 420,000); further: nearly all actives have a fitted effect of over 55% in size
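No-CPT arm: Tdp1-/-;hTDP1 DT40 cells (400/well) plus compounds, incubated ≥48 hr at 37 °C. Readout CellTiter-Glo luminescence.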
DRD3 antagonist: blocks the human D3 dopamine receptor; AID 652054; actives 2.5% (n = 360,000); max response, negative = inhibition, %; D3R cells, DiscoveRx beta-arrestin luminescence, antagonist mode; hits give low values; P35462; in the data active means max response below about -50%; inconclusive means no clear call, values can overlap the other calls
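Cells plated overnight at 1500 cells/well, then exposed to library compounds with dopamine controls for 90 minutes at 37 degrees C. DiscoveRx reagent added for 30–60 minutes at room temperature; luminescence read, quantitative HTS format.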
Numbers stand for hits; n = inactive; u = inconclusive; x = no result shown; ! = a repeat was not active; [ ] = dose if it differs, or a comment. Sampled rows, rich in hits. Any-hit rate of the full collection: about 21%. Unless noted, the call rests on the fitted dose curve; in most records, active means well fitted inhibition curve with a large enough effect; inconclusive means small, poorly fitted or top-dose-only effect; inactive means flat fitted curve, though single readings scatter.

SMILES	ClpP mod	D3 ag	IL1B secr inh	TDP1 cell CPT	DT40 TDP1 no CPT	DRD3 antagonist
O=C1CCN(Cc2ccc(Br)cc2)CCN1[C@H](CO)c1ccccc1	n	n	n	u	14.1µM!	n
COc1ccc(/C=C/c2ccncc2)c2ccccc12	n	n	n	n	u	u
CC1CCN(c2cc(N)c(Cl)cc2[N+](=O)[O-])CC1	n	n	-78	n	n	n
CCCN1CCN(CCCNC(=O)Cn2c(-c3cccs3)cc3cc(Cl)ccc32)CC1	32µM	n	x	u	u	x
O=C(Nc1ccc(Cl)c(Cl)c1)N[C@@H]1CC[C@@H](CCn2cc(C3CCCCC3)nn2)O[C@@H]1CO	n	n	n	u	20.6µM	n
CC1=NN(C(N)=S)C(=O)C1N=Nc1ccccc1C (stereo not drawn)	n	n	n	1.6µM	1.6µM	-89
CC(C)CCNC(=O)C1CC2Cn3c(nc4cc(Cl)c(Cl)cc43)C2N1C (stereo not drawn)	n	n	n	u	23µM	n
COc1cccc(-c2nc(CS(=O)(=O)CC(=O)NCCc3ccc(Cl)cc3)c(C)o2)c1	n	n	x	u	u	x
Cc1cc(Br)c2nc(-c3ccccc3)c(Cc3cccc(Cl)c3)n2c1	n	n	n	u	u	n
CCOc1c2ccc(C(=O)NCc3ccc4c(c3)OCO4)cc2nn1CC	n	n	n	n	n	-52.5
Cc1cccc(CN2C(=O)c3ccccc3Sc3ccc(C(=O)NCc4cccs4)cc32)c1	n	n	x	n	n	x
COC(=O)c1c(C)nc2nonc2c1N	n	n	n	n	n	n
COc1ccc(NC(=O)C2(C)Cc3c(-c4ccc(NC(C)=O)cc4)ccnc3O2)cc1OC (stereo not drawn)	n	n	n	u	13µM	n
C(=N\Nc1nc2ccccc2s1)/c1cccs1	n	n	u	16µM	u	n
O=C(NC(=O)c1ccc(F)cc1F)Nc1ccc(Cl)cc1	x	n	n	n	n	n
Cc1ccc2sc(N(CCCN(C)C)C(=O)c3ccc(S(=O)(=O)N4CCc5ccccc5C4)cc3)nc2c1C	n	n	-82.4	4.61µM	4.11µM	n
O=C(COc1ccccc1C(=O)Nc1ccccc1)Nc1ccc(Br)cc1	n	x	x	u	u	x
O=C(C1CCCCC1)N1CCC2CC1c1cc(N3CCCCC3)ccc12 (stereo not drawn)	n	n	n	18.4µM	20.6µM	n
CCC(CC)C(=O)Nc1nnc(S(=O)(=O)N2CCCC2)s1	n	n	n	n	n	n
COc1ccc(S(=O)(=O)NCCc2sc3nc(-c4ccc(C)cc4)nn3c2C)cc1C	n	n	x	u	u	x
CC(c1ccon1)N(C)C(=O)c1cnn(-c2ncc3c(n2)-c2ccccc2CC3)c1C1CC1 (stereo not drawn)	x	x	x	n[9.04 µM]	16µM	x
O=C1c2cccc3c(N4CCCCC4)ccc(c23)C(=O)N1c1ccccc1O	n	n	n	13µM	21µM	n
O=C(Cn1cnc([N+](=O)[O-])n1)NC1CC1	n	n	n	n	n	n
O=C(/C(=N/O)n1cncn1)c1ccccc1Cl	n	n	n	n	n	n
Cc1oc2ncnc(N3CCOCC3)c2c1C(=O)Nc1ccc(Br)cc1F	n	n	x	n	n	x
SMILES	ClpP mod	D3 ag	IL1B secr inh	TDP1 cell CPT	DT40 TDP1 no CPT	DRD3 antagonist
CCn1c2c(c(=O)n3ncc(C(=O)N4CCN(c5ccc(C(C)=O)cc5)CC4)c13)CN(Cc1ccc(OC)cc1)CC2	n	n	x	4.1µM	2.6µM	x
Cc1ccc(NCc2ccccc2O)c(C)c1	x	n	n	n	n	n
Nc1c(C(=O)Nc2ccccc2Cl)c2ccccn2c1C(=O)c1ccc(Cl)cc1	n	n	x	n	n	x
CN(C)c1ccc(C=Cc2ccnc3ccccc23)cc1N	n	n	n	10µM	10µM	n
N#Cc1ccc(OCC(=O)Nc2cc(S(=O)(=O)N3CCOCC3)ccc2N2CCCC2)cc1	n	n	n	n	n	n
COc1cc(CCC(=O)N2CCN(c3ncccn3)CC2)cc(OC)c1OC	x	n	n	n	n	n
CC(C)C[C@H]1CNC(=S)N1CC1CCN(CCC23CC4CC(CC(C4)C2)C3)CC1	n	n	-50.1	u	16.4µM	-72.3
CC(C)c1ccc(S(=O)(=O)Nc2ccc3oc4c(c3c2)C(=O)CC(C)(C)C4)cc1	n	n	x	x	x	x
O=C(c1cccs1)N1CCCC(c2nc3c(nnn3Cc3ccccc3Cl)c(=O)[nH]2)C1 (stereo not drawn)	x	n	n	u	29µM	n
COc1ccc(C(=O)N2CCN(c3nc4c(C)c(Cl)ccc4s3)CC2)c(OC)c1	n	34	x	16µM	9.2µM	x
NC(=O)c1ccccc1NC(=O)CC12CC3CC(CC(C3)C1)C2	n	n	n	21µM	u	n
COc1ccc(C=C(c2nc3ccccc3s2)c2nc3ccccc3s2)cc1O	n	n	-98	u	21µM	u
Cc1nc(NC(C)c2ccccc2)sc1C(=O)Nc1ccccc1 (stereo not drawn)	n	n	-52	u	n	n
COC(=O)c1sccc1NC(=O)Cc1ccc(OC)c(OC)c1	n	n	n	n	n	n
CC1(C(=O)NS(=O)(=O)c2cccc(C#N)c2)CCN1C(=O)Cc1ccccc1Cl (stereo not drawn)	n	n	n	n	n	n
CCc1cc2c(-c3ccccc3)cc(=O)oc2cc1OCC(=O)NCC1CCC(C(=O)O)CC1 (stereo not drawn)	n	n	n	n	n	n
Cc1nn(Cc2ccccc2)c(C)c1NC(=O)CSc1nc2sc3c(c2c(=O)n1C)CCC3	n	n	n	u	18.4µM	n
COc1ccc(NC(=O)CSc2nc(C(C)C)nc3c2c(=O)n(C)c(=O)n3C)c(OC)c1	n	n	n	n	n	n
CC(C)Oc1ccc(C(CCN)C2CCCCC2)cc1 (stereo not drawn)	x	n	-98.7	13µM	8.2µM	u
Cc1ccc(NC(=O)c2cc3ccccc3o2)cc1S(=O)(=O)N(C)C	n	n	n	29µM	u	n
COc1ccc(/C=N/NC(=O)Cn2nc(C)c([N+](=O)[O-])c2C)cc1	n	n	n	11.6µM	u	n
O=[N+]([O-])c1ccc(NS(=O)(=O)c2ccc(Cl)c(Cl)c2)cc1	n	n	n	9.2µM	10.3µM	n
